# From PubChem BioAssay (NCATS)
# Records with an inconclusive call do not appear. Entries that show only a call come without a potency. The source made the active and inactive calls. Calls follow the shape of the dose curve; as a rule, active = well fitted curve in the direction sought with a large enough effect; inconclusive = small, poorly fitted or top-dose-only effect, or another doubt; inactive = no such curve, though single readings can be large; an effect the other way counts as inactive or inconclusive.
# Key:
# [1] = target: Phospholipid hydroperoxide glutathione peroxidase GPX4 (Homo sapiens) (UniProt P36969); assay: Primary qHTS Assay for Inhibitors of Recombinant Selenoprotein Glutathione Peroxidase 4 (GPX4) (AID 1845192); also: nearly all actives have a fitted effect of over 65% in size; also: potency is read from the fitted curve at half-maximal effect
# Summary of the method: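 NADPH consumption, followed by fluorescence at 340/450 nm between 0 and 15 min, reports GPX4 activity via coupled glutathione reductase (100 nM). Enzyme 200 nM was pre-exposed to compound 30 min; 0.5 mM cumene hydroperoxide and 1 mM GSH served as substrates.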
# [2] = target: Luciferin 4-monooxygenase (Photinus pyralis) (UniProt P08659); assay: Primary firefly luciferase (FLuc) qHTS assay for identification of artifact compounds. (AID 1845220); settings: outcome: dose series up to 54.1 µM; also: nearly all actives have a fitted effect of over 60% in size
# Summary of the method: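 Compounds sat 15 min at room temperature with 10 uM luciferin and 10 uM ATP (pH 7.6 Tris acetate). Firefly luciferase (10 nM final) was then added, and luminescence was read 5 min later. Data normalized to no-enzyme and DMSO controls were Hill-fitted.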
# [3] = system: Nanoluciferase (engineered Oplophorus gracilirostris luciferase); assay: Primary Nanoluciferase (NLuc) qHTS assay for identification of artifact compounds. (AID 1845222); also: series mostly up to about 54 µM
# Summary of the method: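 Luminescence from secreted NLuc (filtered, 1:55-diluted S16 cell medium) read 5 min after Nano-Glo substrate; compounds preincubated 15 min, RT. Hill fits of inhibition normalized to DMSO and no-enzyme.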
# [4] = Primary redox qHTS assay for identification of artifact compounds. (AID 1845223)
# Summary of the method: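 Amplex Red (25 uM) and HRP (250 mU/mL) in HBSS, with compounds for 15 min, then 250 uM DTT for 30 min, room temperature, dark. Fluorescence 525/598 nm read; normalized to DMSO and 10 uM DA3003; Hill fit.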
# [5] = Quantitative High-Throughput drug screen in 47 multiple myeloma cell lines against the NCATS MIPE library collection: FR4_PLB cell viability assay (AID 1918924; also: nearly all actives have a fitted effect of over 35% in size; also: potency is read from the fitted curve at half-maximal effect)
# Text: (§1) PI: Beverly A. Mock Ph.D.
# (§2) Laboratory of Cancer Biology and Genetics,
# (§3) Center for Cancer Research, National Cancer Institute,
# (§4) National Institute of Health, Bethesda, Maryland
# (§5) Drug resistance and disease progression are common in multiple myeloma (MM) patients, underscoring the need for new therapeutic combinations. […] We hypothesized that effective combinations would reduce MYC expression and enhance p16 activity. […] These preclinical data identify potentially useful drug combinations for evaluation in drug-resistant MM and reveal potential mechanisms of combined drug sensitivity.
# (§6) Described herein is the primary MIPE qHTS used to cherrypick compounds. Validated compounds were then further tested for potential synergistic activiy.
# [1] Peat TJ, Gaikwad SM, Dubois W, Gyabaah-Kessie N, Zhang S, Gorjifard S, Phyo Z, Andres M, Hughitt VK, Simpson RM, Miller MA, Girvin AT, Taylor A, Williams D, D'Antonio N, Zhang Y, Rajagopalan A, Flietner E, Wilson K, Zhang X, Shinn P, Klumpp-Thomas C, McKnight C, Itkin Z, Chen L, Kazandijian D, Zhang J, Michalowski AM, Simmons JK, Keats J, Thomas CJ, Mock BA. Drug combinations identified by high-throughput screening promote cell cycle transition and upregulate Smad pathways in myeloma. Cancer Lett. 2023 Aug 1;568:216284. doi: 10.1016/j.canlet.2023.216284. Epub 2023 Jun 24. PMID: 37356470; PMCID: PMC10408729.
# SEQUENCE No. (e.g., 1, 2, 3, etc.); […] (e.g., Cells, Incubation, Reagent, etc.); VALUE and DESCRIPTION.
# 1; Cells; 5 uL; white, solid bottom 1536-well Greiner assay plate.
# 2; Compounds; 23 nL; Kalypsis pin tool (Wako USA) equipped with a 1536-well pin head to transfer to the assay plates.
# 3; Incubation; 48 hours; 37C incubation.
# 4; Reagent;5uL; CellTiter Glo (Promega).
# (§7) 5; Detector; 425V; Luminescence; Viewlux PerkinElmer. […]
# (§8) 1. […] Briefly, the corresponding myeloma cell lines were screened in 1,536-well plates with 500 cells, 5-uL per well for inhibition of cell viability (assessed by measuring ATP levels with CellTiterGlo). […]
# (§9) 5. Signal was measured as median relative luminescence units on a ViewLux (PerkinElmer) multiplate reader. […]
# [6] = Quantitative High-Throughput drug screen in 47 multiple myeloma cell lines against the NCATS MIPE library collection: Delta47_JCRB cell viability assay (AID 1918925; also: nearly all actives have a fitted effect of over 45% in size; also: potency is read from the fitted curve at half-maximal effect)
# Summary of the method: (§10)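 Steps: seed 500 cells per well; pin-transfer MIPE 4.0 library; incubate 48 h at 37C, 5% CO2, humidified; add CellTiter-Glo, 5 min room temperature; read luminescence.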
# [7] = Quantitative High-Throughput drug screen in 47 multiple myeloma cell lines against the NCATS MIPE library collection: EJM_DSMZ cell viability assay (AID 1918926; also: nearly all actives have a fitted effect of over 30% in size; also: potency is read from the fitted curve at half-maximal effect)
# Summary of the method: as §10
# [8] = Quantitative High-Throughput drug screen in 47 multiple myeloma cell lines against the NCATS MIPE library collection: AMO1_DSMZ cell viability assay (AID 1918927; also: nearly all actives have a fitted effect of over 30% in size; also: potency is read from the fitted curve at half-maximal effect)
# Summary of the method: as §10
# [9] = Quantitative High-Throughput drug screen in 47 multiple myeloma cell lines against the NCATS MIPE library collection: ARP1_JJKsccF8 cell viability assay (AID 1918928; also: nearly all actives have a fitted effect of over 40% in size; also: potency is read from the fitted curve at half-maximal effect)
# Summary of the method: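 Luminescence from CellTiter-Glo, taken after 5 min at room temperature, reports cellular ATP as viability. Cells (500 per well) had been treated 48 h at 37 °C with MIPE 4.0 compounds, scaled between DMSO and medium-only controls.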
# [10] = Quantitative High-Throughput drug screen in 47 multiple myeloma cell lines against the NCATS MIPE library collection: ARD_JJKsccE7 cell viability assay (AID 1918929; also: potency is read from the fitted curve at half-maximal effect)
# Text: as §1, §2, §3, §4, §5, §6
# [1] […]
# as §7, §8, §9
# Phospholipid hydroperoxide glutathione peroxidase GPX4 (Homo sapiens), sequence (P36969 whole entry, looked up): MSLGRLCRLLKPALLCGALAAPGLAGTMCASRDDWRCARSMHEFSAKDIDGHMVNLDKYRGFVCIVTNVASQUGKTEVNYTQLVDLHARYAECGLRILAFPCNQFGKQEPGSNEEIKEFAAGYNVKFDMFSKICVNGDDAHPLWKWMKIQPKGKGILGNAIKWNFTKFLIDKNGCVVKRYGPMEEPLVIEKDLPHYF
smiles,measurement,setting,value
C[C@@H]1CC[C@H]2[C@@H](C)C(=O)O[C@@H]3O[C@@]4(C)CC[C@@H]1[C@]32OO4,Potency,[1],inactive
CC[C@H]1C[C@H]2[C@@H]3CCC4=CC(=O)CC[C@@H]4[C@H]3CC[C@]2(C)[C@H]1O,Potency,[1],inactive
same,outcome,[2],inactive
same,outcome,[3],inactive
same,outcome,[4],inactive
CCCOC(=O)Cc1ccc(OCC(=O)N(CC)CC)c(OC)c1,Potency,[1],inactive
same,outcome,[2],inactive
same,outcome,[3],inactive
same,outcome,[4],inactive
O=C(N[C@H]1N=C(c2ccccc2F)c2cccc3c2N(CC3)C1=O)c1cc2ccccc2[nH]1,outcome,[2],inactive
same,outcome,[3],inactive
same,outcome,[4],inactive
c1ccc2c(c1)Sc1ccccc1N2CC1CN2CCC1CC2 (stereo not drawn),Potency,[1],inactive
C[C@@H]1C[C@@H]([C@H](O)CC2CC(=O)NC(=O)C2)C(=O)[C@@H](C)C1,Potency,[1],inactive
same,Potency,[5],743 nM (active)
same,Potency,[6],743 nM (active)
same,Potency,[7],3320 nM (active)
same,Potency,[8],469 nM (active)
same,Potency,[9],52.6 nM (active)
same,Potency,[10],166 nM (active)
COc1ccc(CN2CCNCC2)c(OC)c1OC,Potency,[1],inactive
CNC(=O)Oc1cccc2ccccc12,Potency,[1],inactive
O=C(O)Cc1ccccc1,Potency,[1],inactive
Cc1nnc2n1-c1sc(CCc3ccc(CC(C)C)cc3)cc1C(c1ccccc1Cl)=NC2C (stereo not drawn),Potency,[1],25500 nM (active)
same,outcome,[2],inactive
same,outcome,[3],inactive
same,outcome,[4],inactive
C#C[C@]1(O)C=C[C@H]2[C@@H]3CCC4=CC(=O)CC[C@@H]4[C@H]3CC[C@@]21CC,Potency,[1],inactive
CCOC(=O)c1ncn2c1CN(C)C(=O)c1c(I)cccc1-2,Potency,[1],inactive
same,outcome,[2],inactive
same,outcome,[3],inactive
same,outcome,[4],inactive
CCCCCCCCCCCC[N+](C)(C)CCOc1ccccc1,Potency,[1],inactive
C#C[C@]1(O)CC[C@H]2[C@@H]3CCC4=CC(=O)CCC4=C3C=C[C@@]21CC,Potency,[1],10000 nM (active)
C=CCOC(Cn1ccnc1)c1ccc(Cl)cc1Cl (stereo not drawn),Potency,[1],inactive
NC(=O)OCCCc1ccccc1,Potency,[1],inactive
O=C(O)CCCCCCNC1c2ccccc2CCc2ccccc21,Potency,[1],inactive
same,outcome,[2],inactive
same,outcome,[3],inactive
same,outcome,[4],inactive
CCC(=O)O[C@H]1CC[C@H]2[C@@H]3CCC4=CC(=O)CC[C@]4(C)[C@H]3CC[C@]12C,Potency,[1],inactive
Nc1ccccc1C(=O)OCC(O)CO (stereo not drawn),Potency,[1],inactive
O=C(O)c1nn(Cc2ccc(Cl)cc2Cl)c2ccccc12,Potency,[1],inactive
same,Potency,[7],inactive
same,Potency,[9],inactive
same,Potency,[10],inactive
CCOC(=O)NC(C)(C)Cc1ccc(Cl)cc1,Potency,[1],inactive
same,outcome,[2],inactive
same,outcome,[3],inactive
same,outcome,[4],inactive
C[C@]12CC[C@H](O)CC1=CC[C@@H]1[C@@H]2CC[C@]2(C)C(=O)CC[C@@H]12,Potency,[1],inactive
same,outcome,[2],inactive
same,outcome,[3],inactive
same,outcome,[4],inactive
CN(C)C(=S)SSC(=S)N(C)C,Potency,[1],inactive
COC(=O)C1=CCCN(C)C1,Potency,[1],inactive
same,Potency,[5],inactive
same,Potency,[6],inactive
same,Potency,[7],inactive
same,Potency,[9],inactive
C[C@@H]1CN(C2CCC(C#N)(c3ccc(F)cc3)CC2)CC[C@]1(C(=O)O)c1ccccc1 (stereo partly drawn),Potency,[1],inactive
COc1ccc(C(=O)N2CCCC2=O)cc1,Potency,[1],inactive
same,Potency,[5],inactive
same,Potency,[7],inactive
same,Potency,[8],inactive
CC#C[C@]1(O)CC[C@H]2[C@@H]3C[C@H](C)C4=CC(=O)CC[C@]4(C)[C@H]3CC[C@@]21C,Potency,[1],inactive
Clc1ccc(C(OCCN2CCCCC2)c2ccccc2)cc1 (stereo not drawn),Potency,[1],inactive
CCCCC1C(=O)NC(=O)N(C2CCCCC2)C1=O (stereo not drawn),Potency,[1],inactive
same,outcome,[2],inactive
same,outcome,[3],inactive
same,outcome,[4],inactive
CC(Cc1ccccc1)NCCCCl (stereo not drawn),Potency,[1],inactive
CCOC(=O)c1cncn1C(C)c1ccccc1 (stereo not drawn),Potency,[1],inactive
same,outcome,[2],inactive
same,outcome,[3],inactive
same,outcome,[4],inactive
O=C(N[C@@H]1N=C(c2ccccc2F)c2cccc3c2N(CC3)C1=O)c1cc2ccccc2[nH]1,Potency,[1],inactive
same,outcome,[3],inactive
same,outcome,[4],inactive
CCCC[N+]1(C)[C@@H]2CC(OC(=O)[C@H](CO)c3ccccc3)C[C@H]1[C@@H]1O[C@@H]12 (stereo partly drawn),Potency,[1],inactive
same,outcome,[2],inactive
same,outcome,[3],inactive
same,outcome,[4],inactive
C[C@@H]1O[C@@H](O[C@@H]2C=C3CC[C@@H]4[C@H](CC[C@]5(C)[C@@H](c6ccc(=O)oc6)CC[C@]45O)[C@@]3(C)CC2)[C@H](O)[C@H](O)[C@H]1O,Potency,[1],inactive
O=C(CCCN1CCC(n2c(=O)[nH]c3ccccc32)CC1)c1ccc(F)cc1,Potency,[1],inactive
COc1ccc2c(C(=O)c3ccc(Cl)cc3)c(C)n(CC(=O)O)c2c1,Potency,[1],inactive
same,outcome,[2],inactive
same,outcome,[3],inactive
